# Values joined by “and” are separate entries in the source; they are usually repeats but may differ in a detail not shown here. Identical values can stand only once. ± gives the standard deviation of the averaged measurements.
# How the values were obtained:
# Details in all cases: concentration: 10 µM; 24 h
# HCC1569 [1] = experiment: cell number relative to DMSO (% of DMSO); higher = more cells (less growth inhibition / toxicity)
# Outline: (§1)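 Six fields per well were imaged at ×10 after the cells were fixed in 3.7% formaldehyde and stained with a rabbit anti-H1.0 antibody, an AlexaFluor 647 secondary and DAPI. The HCC1569 and TDF cells had been plated at 800 per well in 384-well plates (RPMI, 10% FBS) and treated in triplicate with compounds at 10 µM for 24 h at 37 °C. The values are the median of replicates of H1.0 nuclear intensity or cell number, as percent of the plate control. Smoothing for positional effects was applied to HCC1569 data.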
# TDF [2] = experiment: as above
# Outline: as §1
# TDF [3] = experiment: H1.0 immunofluorescence intensity relative to DMSO (% of DMSO); higher = stronger H1.0 induction, active = 120 or more
# Outline: as §1
# HCC1569 [4] = experiment: H1.0 immunofluorescence intensity relative to DMSO (% of DMSO); higher = stronger H1.0 induction, active = 140 or more
# Outline: as §1
# 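For H1.0 immunofluorescence intensity relative to DMSO in this document: TDF is a line of transformed human dermal fibroblasts of mesenchymal origin.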
# 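For cell number relative to DMSO in this document: TDF denotes transformed human dermal fibroblasts of mesenchymal origin.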
Structure (SMILES),cell number (HCC1569 [1]),cell number (TDF [2]),H1.0 immunofluorescence intensity (TDF [3]),H1.0 immunofluorescence intensity (HCC1569 [4])
CC1OC(OCC2OC(Oc3cc(O)c4c(c3)OC(c3ccc(O)c(O)c3)CC4=O)C(O)C(O)C2O)C(O)C(O)C1O (centres undefined) [Eriocitrin],101,119,89 (inactive),84 (inactive)
"COc1cc2c3cc1Oc1cc(ccc1O)CC1c4c(cc(OC)c(O)c4Oc4ccc(cc4)CC3N(C)CC2)CC[N+]1(C)C.Cl.[Cl-] (single isomer, unassigned; (+)) [(+)-Tubocuraraine chloride]",108,109,93.2 (inactive),99.2 (inactive)
Cc1cnc(C(=O)O)c[n+]1[O-] [Acipimox],100,108,95.2 (inactive),104 (inactive)
COc1cc(C)c(C=CC(C)=CC=CC(C)=CC(=O)O)c(C)c1C [Acitretin],98.5,108,90.1 (inactive),126 (inactive)
c1ccc(C2CN3CCSC3=N2)cc1 (centres undefined) [Levamisole],98.3,94.6,102 (inactive),92.1 (inactive)
CN1CCN2c3ccccc3Cc3ccccc3C2C1.Cl (centres undefined) [Mianserin hydrochloride],105,101,95.5 (inactive),98.4 (inactive)
COc1ccc(N2C(=O)CSC2c2cccc(Br)c2)c(OC)c1 (centres undefined),59.5,10.8,156 (active),146 (active)
Nc1nccc2c1ncn2C1OC(CO)C(O)C1O (centres undefined) [3-deazaadenosine],97,88.2,93.7 (inactive),88.8 (inactive)
N#CC(=C(N)Sc1ccccc1N)c1cccc(C(O)c2ccncc2)c1 (centres undefined) [MEK Inhibitor I],77.2,86.8,98.7 (inactive),176 (active)
CC1CNCCN1S(=O)(=O)c1cccc2cnccc12.Cl.Cl (centres undefined) [H-7 dihydrochloride],96.8,100,107 (inactive),95 (inactive)
CS(=O)(=O)O.O=C1Nc2ccc(-c3cccnc3)cc2C1=Cc1ccc[nH]1 [JAK3 Inhibitor VI],73,47.7,108 (inactive),130 (inactive)
CC1(C)C(C(=O)O)N2C(=O)CC2S1(=O)=O (centres undefined) [Sulbactam],–,–,95.9 (inactive),108 (inactive)
Cc1c(C(=O)O)c(O)cc2c1C(=O)c1c(O)c(C3OC(CO)C(O)C(O)C3O)c(O)c(O)c1C2=O (centres undefined) [Carminic acid],101,107,102 (inactive),99.8 (inactive)
CCCCCC(O)C=CC=CCC=CCCCCCCC(=O)O (centres undefined),99.9,104,99.2 (inactive),94.6 (inactive)
CC(C)(C)C1(O)CCN2CC3c4ccccc4CCc4cccc(c43)C2C1.Cl (racemic),105,111,88.7 (inactive),91 (inactive)
COc1ccc(-n2c(SCC#N)nc3sc4c(c3c2=O)CCCC4)cc1,91.9,92.5,86.3 (inactive),108 (inactive)
NC(=O)Nc1cc(-c2cccc(F)c2)sc1C(=O)NC1CCCNC1 (centres undefined),19.9,1.8,–,60.3 (inactive)
Cc1[nH]nc2ccc(-c3cncc(OCC(N)Cc4ccccc4)c3)cc12 (centres undefined),58.8,2.19,–,92 (inactive)
Cc1ccccc1N(C)C(=O)c1ccc(S(=O)c2nccs2)c([N+](=O)[O-])c1 (centres undefined),9.73,4.15,–,131 (inactive)
c1cc(-c2cnn3cc(-c4ccc(N5CCNCC5)cc4)cnc23)c2cccnc2c1,22.7,0.96,–,100 (inactive)
C[n+]1cc2c3c(ccc2c2ccc4cc5c(cc4c21)OCO5)OCO3.[Cl-] [Sanguinarine chloride],15.1,0.53,–,178 (active)
CCCCCCCCCCCCCCCCCCOCC(COP(=O)([O-])OCC[N+](C)(C)C)OC (centres undefined),51.3 and 99.9,–,225 (active) and 85.1 (inactive),162 (active) and 103 (inactive)
CCN(CC)CCCC(C)Nc1cc(/C=C/c2ccccc2Cl)nc2cc(Cl)ccc12 (centres undefined),6.31,1.01,–,102 (inactive)
COc1ccc(Cn2cc(C(=O)O)c(=O)c3ccccc32)cc1,–,–,98.8 (inactive),116 (inactive)
CN(C)CCCN1c2ccccc2Sc2ccc(C(F)(F)F)cc21.Cl [Triflupromazine hydrochloride],–,–,110 (inactive),113 (inactive)
O=S(=O)(NCc1cccc2ccccc12)c1cc(Cl)c(Oc2cccc(N3CCNCC3)c2)s1,8.55,0.28,–,122 (inactive)

Structure (SMILES),cell number (HCC1569 [1]),cell number (TDF [2]),H1.0 immunofluorescence intensity (TDF [3]),H1.0 immunofluorescence intensity (HCC1569 [4])
CC(=O)C1(O)Cc2c(O)c3c(c(O)c2C(OC2CC(N)C(O)C(C)O2)C1)C(=O)c1ccccc1C3=O (centres undefined) [Idarubicin],49.1 ± 12,5.14 ± 3,–,584 (active)
C[C@H](C(=O)O)c1cccc(C(=O)c2ccccc2)c1 [(S)-(+)-Ketoprofen],–,–,99 (inactive),100 (inactive)
"C=CC(=O)N1C/C(=C\c2ccc([N+](=O)[O-])cc2)C(=O)/C(=C/c2ccc([N+](=O)[O-])cc2)C1 [1-acryloyl-3,5-bis((E)-4-nitrobenzylidene)piperidin-4-one]",17.5,0.39,–,145 (active)
CC(C(=O)O)c1cccc(C(=O)c2ccccc2)c1 (centres undefined) [Ketoprofen],–,–,88.8 (inactive),101 (inactive)
N#Cc1ccc2c(c1)CCN(CCC1CCC(NC(=O)c3ccnc4ccccc34)CC1)C2 (centres undefined),–,–,90.6 (inactive),158 (active)
CCC(C)(C)C(=O)OC1CC(C)C=C2C=CC(C)C(CCC3CC(O)CC(=O)O3)C21 (centres undefined) [Simvastatin],–,–,120 (inactive),106 (inactive)
O=C1c2ccccc2-c2nc3nnnn3nc21 [PDK1/Akt/Flt Dual Pathway Inhibitor],41.8,3.4,–,56.9 (inactive)
COc1ccc(CCN(C)CCCC(C#N)(c2ccc(OC)c(OC)c2)C(C)C)cc1OC (centres undefined) [Verapamil],–,–,90.6 (inactive),98.6 (inactive)
NC(Cn1ccc(=O)c(O)c1)C(=O)O [L-Mimosine],101,86.3,105 (inactive),102 (inactive)
COS(=O)(=O)[O-].C[n+]1c2ccccc2nc2ccccc21 [5-methylphenazin-5-ium methyl sulfate],28.1,4.9,–,688 (active)
COc1ccc(CCN(C)CCCC(C#N)(c2ccc(OC)c(OC)c2)C(C)C)cc1OC.Cl (racemic),–,–,99.2 (inactive),95.5 (inactive)
Cc1cc(Nc2ccc(NC(=O)c3ccc(Nc4ccnc5ccccc45)cc3)cc2)nc(N)n1,13.5,0.96,–,83.8 (inactive)
CCOC(=O)N1CCC(=C2c3ccc(Cl)cc3CCc3cccnc32)CC1 [Loratadine],–,–,98.3 (inactive),103 (inactive)
Nc1ncnc2c1nc(N)n2[C@@H]1O[C@H](CO)[C@@H](O)[C@H]1O,25.5,2.02,–,76.3 (inactive)
Clc1ccc(N/N=C(\c2ccccc2)c2ccccn2)nc1,73.1,1.54,–,111 (inactive)
CCN(CC)CCCC(C)Nc1c2ccc(Cl)cc2nc2ccc(OC)cc12.Cl.Cl (centres undefined) [Quinacrine dihydrochloride],67.6,4.99,–,133 (inactive)
CCN(CC)CCNC(=O)c1c(C)[nH]c(C=C2C(=O)Nc3ccc(Cl)cc32)c1C,22.9,1.9,–,213 (active)
O=C(NC1=CNNC1=C1N=c2ccc(CN3CCOCC3)cc2=N1)NC1CC1,23.5,2.95,–,58.9 (inactive)
CCCCCCCCCCCCC(=O)N1CCCCC1CNC(=O)C(N)CCCCN.Cl.Cl (centres undefined),101,109,104 (inactive),100 (inactive)
Cc1c(C(=O)NN2CCCCC2)nn(-c2ccc(Cl)cc2Cl)c1-c1ccc(I)cc1,–,–,92 (inactive),96.5 (inactive)
CCC(C)C1OC2(CCC1C)CC1CC(CC=C(C)C(OC3CC(OC)C(OC4CC(OC)C(O)C(C)O4)C(C)O3)C(C)C=CC=C3COC4C(O)C(C)=CC(C(=O)O1)C34O)O2 (centres undefined) [Ivermectin],102 ± 2.5,103 ± 8.2,92.8 (inactive),93.7 (inactive)
Cc1ccc([N+](=O)[O-])cc1S(=O)(=O)N(C)N=Cc1cnc2ccc(Br)cn12.Cl.O.O [PI 3-Ka Inhibitor VIII],45.7,4.97,–,125 (inactive)
O=C(c1ccc(Nc2nccc(-c3cc4ccccc4s3)n2)cc1)N1CCC(N2CCCC2)CC1,61.6,3.45,–,174 (active)
O=C(O)C1=CC(O)C(O)C(O)C1 (centres undefined) [Shikimic acid],–,–,97.5 (inactive),100 (inactive)
S=C([S-])N1CCCC1.[NH4+] [Ammonium pyrrolidinedithiocarbamate],87.9,1.9,–,126 (inactive)
